This passage reports Potency results from PubChem BioAssay (NCATS).

Results filed as inconclusive are left out. Where a call stands in place of a potency, no number is given. Active and inactive are the calls of the source. Calls follow the shape of the dose curve; as a rule, active = well fitted inhibition curve with a large enough effect in the repeat runs; inconclusive = weak or mixed curves; inactive = no such curve, though single readings can be large or run the other way. Where a SMILES comes first, the peptide text is derived from it. Bridges are numbered along the chain shown (N, C = ends). [ ]: non-standard residue; d: D form. hArg = N=C(N)NCCCC[C@H](N)C(=O)O; Mpa = O=C(O)CCS
Potency is read from the fitted curve at half-maximal effect.

Chain of Cytochrome P450 2C9 (Homo sapiens) (P11712 whole entry, looked up): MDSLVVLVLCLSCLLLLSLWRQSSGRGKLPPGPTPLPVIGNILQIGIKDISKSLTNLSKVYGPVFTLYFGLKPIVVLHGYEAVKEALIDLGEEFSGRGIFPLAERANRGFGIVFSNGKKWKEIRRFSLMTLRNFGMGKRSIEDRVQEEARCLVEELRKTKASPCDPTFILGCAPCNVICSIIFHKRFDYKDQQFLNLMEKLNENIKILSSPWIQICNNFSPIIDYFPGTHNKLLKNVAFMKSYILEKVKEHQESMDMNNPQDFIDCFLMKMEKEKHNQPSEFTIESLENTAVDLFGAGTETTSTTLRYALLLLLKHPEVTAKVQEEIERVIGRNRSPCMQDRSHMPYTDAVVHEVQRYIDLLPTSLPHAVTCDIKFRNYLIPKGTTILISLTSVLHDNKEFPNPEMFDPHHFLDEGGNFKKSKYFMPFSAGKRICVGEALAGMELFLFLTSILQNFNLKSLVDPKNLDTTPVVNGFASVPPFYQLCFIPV

This test concerns the target Cytochrome P450 2C9 (Homo sapiens) (UniProt P11712). The test can be described thus: Cytochrome P450 family 2 subfamily C member 9 (CYP2C9) small molecule antagonists: luciferase biochemical (cell-free) qHTS assay (AID 1645842). Also: nearly all actives have a fitted effect of over 55% in size. The settings on record: P450-Glo CYP2C9 enzyme assay, luciferin luminescence; series mostly up to 57.4 µM. The protocol:
National Center for Advancing Translational Sciences [NCATS] Assay Overview: Cytochrome P450 (CYP) enzymes are membrane-bound hemeproteins that play a key role in metabolism of drugs and xenobiotics. Assaying the effect of chemicals on CYP isozymes is useful to minimize the adverse drug reactions and toxicities in drug development process. Chemical compounds were tested for their effect on CYP enzyme activities by using P450-Glo (TM) screening systems (Promega Corporation, Madison, WI). These systems provide a luminescent method containing proluciferin substrates and are converted to luciferin products by CYP isozymes. The luciferin products formed are detected with a luciferin detection reagent, and the amount of light produced is proportional to CYP activity. P450-Glo (TM) CYP2C9 screening system (Catalog. No. V9790) was used to detect the compounds that interfere in CYP2C9 activity.
Assay Protocol Summary: Two ul of enzyme-substrate mix supplemented with 0.4% Bovine Serum Albumin was dispensed into medium binding white/solid 1536-well plates (Greiner Bio-One North America Inc., Monroe, NC) using a Flying Reagent Dispenser (FRD, Aurora Discovery, San Diego, CA). […] The assay plates were incubated at room temperature for 10 min. Then 2 ul of NADPH regeneration solution was added to each well of the assay plates using an FRD and incubated at 37C for 1 h. The reaction was stopped by adding 4 ul of detection reagent using an FRD and after 20 min incubation at room temperature, the luminescence signal was measured using a ViewLux plate reader (Perkin Elmer, Shelton, CT). Data were expressed as relative luminescence units.
For `c1ccc2[nH]ccc2c1`, the Potency entry was “inactive”. Turning to `O=S1(=O)OC(c2ccc(O)cc2)(c2ccc(O)cc2)c2ccccc21`, the Potency was 1.95 µM (active). For the compound `O=c1[nH]c(=O)n([C@H]2C[C@H](O)[C@@H](CO)O2)cc1I`, the Potency result is “inactive”. Under `O=C(O)[C@@H]1[C@H]2C[C@H]3c4[nH]c5ccccc5c4CCN3C[C@@H]2CC[C@@H]1O` stands “inactive”; under `CC(C)CCCC(C)CCCC(C)CCCCC(C)CCCC(C)CCCC(C)C` (stereo not given), “inactive”. With `O=C(O)CNC(=O)c1ccccc1I` the entry was “inactive”; with `CCOc1cc(NC(C)=O)ccc1C(=O)OC`, “inactive”; with `O=C1C(c2[nH]c3ccccc3c2O)=Nc2ccccc21`, “inactive”. In the case of `C[C@@H]1CCC[C@H](C)N1`, the Potency result was “inactive”. Under `OCc1ccc(Cl)cc1Cl` stands “inactive”. With `CC(=O)Nc1ccc(OCCOCCOc2ccc(NC(C)=O)cc2)cc1` the figure was 3.47 µM (active). With `O=C(O)CCCc1ccccc1` the entry was “inactive”. Consider `C=CCNC(N)=S`, for which the Potency result is “inactive”. Under `CC(=O)SC[C@@H](Cc1ccccc1)C(=O)NCC(=O)OCc1ccccc1` stands 1.23 µM (active); under `CC(CSC(=O)c1ccccc1)C(=O)N1C[C@@H](Sc2ccccc2)C[C@H]1C(=O)O` (stereo not given in full), “inactive”; under `CC(CN(C)C)C(C)(O)Cc1ccc(Cl)cc1` (stereo not given), “inactive”. Under `O=C(O)CCC(=O)O` stands “inactive”; under `NC(N)=NS(=O)(=O)c1ccc(N)cc1`, “inactive”. For the compound `NC(=O)[C@@H]1CSSCCC(=O)N[C@@H](CCCCN=C(N)N)C(=O)NCC(=O)N[C@@H](CC(=O)O)C(=O)N[C@@H](Cc2c[nH]c3ccccc23)C(=O)N2CCC[C@H]2C(=O)N1` ([Mpa][hArg]GDWPC-NH2; disulfide 1-7), the Potency result was “inactive”. With `O=C(/C=C/c1ccc(O)c(O)c1)O[C@@H]1C[C@@](OC(=O)/C=C/c2ccc(O)c(O)c2)(C(=O)O)C[C@@H](O)[C@@H]1O` the entry was “inactive”.

Turning to `COc1ccc(Cc2cnc(N)nc2N)cc1OC`, the Potency entry is “inactive”. Under `Nc1ncnc(Nc2ccccc2)n1` stands “inactive”. With `CC(=O)N1C[C@H](O)C[C@H]1C(=O)O` the entry was “inactive”. As to `C[N+](C)(C)CC[N+]1(C)Cc2c(Cl)c(Cl)c(Cl)c(Cl)c2C1`, the Potency entry is “inactive”. Under `NS(=O)(=O)c1cc2c(cc1C(F)(F)F)NCNS2(=O)=O` stands “inactive”; under `O=C(/C=C/c1ccccc1)OCc1ccccc1`, 12.3 µM (active); under `NC(=O)N[C@@H](CCC(=O)O)C(=O)O`, “inactive”.

Turning to `O=c1[nH]cnc2nc[nH]c12`, the Potency result was “inactive”. Under `NS(=O)(=O)c1ccc(C(=O)O)cc1` stands “inactive”; under `Cc1c(NC(=O)c2cccnc2)c(=O)n(-c2ccccc2)n1C`, “inactive”. For the compound `O=C(O)Cn1c(C(=O)Nc2nc(-c3ccccc3Cl)cs2)cc2ccccc21`, the Potency entry is “inactive”. With `CN[C@@H]1[C@H](O)[C@H](NC)[C@H]2O[C@@]3(O)C(=O)C[C@@H](C)O[C@H]3O[C@@H]2[C@H]1O` the entry was “inactive”.

`CCCCCCCCCCC(CO)CCCCCCCC` (stereo not given): the Potency entry was “inactive”. Under `NS(=O)(=O)c1ccc(NC(=O)CCC(=O)O)cc1` stands “inactive”; under `CCOC(=O)OC(C)OC(=O)[C@@H]1N2C(=O)[C@@H](NC(=O)[C@H](N)c3ccccc3)[C@H]2SC1(C)C` (stereo not given in full), “inactive”.

Take `NC(=O)CC[C@@H](N)C(=O)O`: the Potency entry is “inactive”. With `CN/C(=C\[N+](=O)[O-])NCCSCc1csc(CN(C)C)n1` the entry was “inactive”; with `COc1ccc(C(=O)NCc2ccc(OCCN(C)C)cc2)cc1OC`, “inactive”. Under `CC(=O)N(CC(O)CN(C(C)=O)c1c(I)c(C(=O)NCC(O)CO)c(I)c(C(=O)NCC(O)CO)c1I)c1c(I)c(C(=O)NCC(O)CO)c(I)c(C(=O)NCC(O)CO)c1I` (stereo not given) stands “inactive”. Take `COc1ccccc1OC(=O)Oc1ccccc1OC`: the Potency result is “inactive”.
